SMILES strings stand for the structures. The campaign covered roughly 480,000 compounds. About 740 (0.15%) were called active. This is one part of a sample in which actives are shown more often than they occur. Rule as the data show it: active = activity change below about -30%; inconclusive = mostly about -25% to -30%; inactive = weaker than that.

Here are results for 15 compounds from PubChem BioAssay AID1347041 (National Center for Advancing Translational Sciences (NCATS), 2019).

The target of this assay is L-lactate dehydrogenase A chain (Homo sapiens) (UniProt P00338). As to the kind of experiment: qHTS assay for inhibitors of human lactate dehydrogenase.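 Also: values are at about 110 or 230 µM; plate controls were DMSO wells for no effect and wells without enzyme for full effect.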 Conditions: purified LDHA, NADH/diaphorase-resazurin fluorescence; stronger effect = lower value. The text has this:
LDH is a key glycolytic enzyme that catalyzes the final step in the glycolytic pathway, reducing pyruvate to lactate and regenerating NAD+ equivalents necessary for continued glycolysis. LDHA has been linked to the carcinogenesis and malignancy in numerous forms of cancers and many other diseases. Consequently, both pharma and academia have invested in significant research efforts to identify small molecule therapeutics. Such attempts have been stalled or abandoned due to limited success in discovering potent and drug-like inhibitors that can be utilized to validate LDHA in vivo as a drug target, a necessary step toward advancing such a molecule towards the clinic Towards this goal we designed and performed a quantitative high-throughput screening (qHTS) campaign to discover novel compounds that are potent inhibitors of LDHA enzyme activity and cancer cell line growth.
The assay was optimized to 1536-well plates. Briefly, 3 µL of human lactate dehydrogenase 5 (#A38558H, Meridian Life Science, Inc., Memphis, TN) in LDH assay buffer (200 mM Tris HCl pH 7.4, 100 microM EDTA and 0.01% Tween-20) was added to a black solid bottom 1536-well assay plate (Greiner Bio-One) using a BioRAPTR FRD dispenser (Beckman Coulter, Brea, CA). A 1536-well pintool dispenser outfitted with 20 nL pins (Wako Automation, San Diego, CA) was used to transfer 23 nL of DMSO-solubilized compound (both library and vehicle controls) to each 1536-well assay plate. Following compound transfer, 1 µL of substrate solution containing NADH and sodium pyruvate (Sigma-Aldrich, St. Louis, MO) in LDH assay buffer was dispensed via BioRAPTR FRD to initiate the reaction. Final concentrations in the 4 microL reaction volume were 2 nM LDHA enzyme, 0.06 mM NADH and 0.2 mM sodium pyruvate. Following a 5 minute incubation period at room temperature, 1 µL of detection reagent (C. kluyveri diaphorase (Sigma-Aldrich) and resazurin sodium salt (Sigma-Aldrich) in LDH assay buffer) was added to a total volume of 5 µL. Final concentrations of detection reagents were 0.133 mg/mL diaphorase and 37 µM resazurin. Plates were immediately transferred to a ViewLux microplate imager (PerkinElmer, Waltham, MA), and any resulting resorufin fluorescence was measured (ex540, em590 nm) at 0 and 20 minutes. Fluorescence was normalized using enzyme-free and DMSO-treated control wells on each plate.
On the technique in general: In qHTS, concentration-response curves come from the screen itself.
Turning to `CCN1CCN(C(=O)COc2ccc3c(=O)c(Oc4ccccc4)c(C)oc3c2)CC1`, the activity change is -13.1% (inactive). `COc1ccccc1N=C1SCCCN1C`: the activity change was -34.1% (active). Take `Cc1nc(CN2CCNCC2)cs1`: the activity change is 0.726% (inactive).

For the compound `Cc1c(-c2ccc(Br)cc2)c(=O)oc2ccc(OC(=O)N(C)C)cc12`, the activity change was 8.34% (inactive). For `Cc1ccc(C2(O)CC(C)N(C)CC2C)c(C)c1` (stereo not given), the activity change was 1.58% (inactive). Turning to `CCOC(=O)C1=C(N)OC(C)=C(C(=O)OC(C)C)C12C(=O)Nc1ccc(Br)cc12` (stereo not given), the activity change was 12.9% (inactive). On to `O=C(COc1ccc2c(=O)c(-c3ccccc3)coc2c1)N1CCN(CCO)CC1`, for which the activity change was 3.12% (inactive).

Take `C[N+]12CN3CN(CN(C3)C1)C2`: the activity change is -52.1% (active).

Turning to `COc1cc(-c2c(C#N)c(N)nc3c2c(=O)nc2sccn23)ccc1OCc1ccccc1C`, the activity change is 6.76% (inactive). For `ClCc1cccnc1` the value was -7.12% (inactive); for `N/C(=N\N=C\c1ccco1)N[N+](=O)[O-]`, 6.01% (inactive).

As for `Cc1[nH]nc2c1C(c1ccc(C(=O)O)cc1)SCC(=O)N2` (stereo not given), the activity change is 4.1% (inactive). For `O=C(O)COc1ccccc1/C=C1\C(=O)NC(=O)N(CCC2=CCCCC2)C1=O` the value was -34.5% (active). On to `COC(=O)C(O)(c1ccc(N(C)C(=O)O/N=C(/C)Cl)cc1)C(F)(F)F` (stereo not given), for which the activity change was 1.08% (inactive).

As to `C=CCN1C(=O)NC(=O)/C(=C/c2ccc(OCC(=O)Nc3ccc(C)cc3)cc2)C1=O`, the activity change was -1.94% (inactive).
